# Columns and labels:
# [1] = biological target: Maternal embryonic leucine zipper kinase (Homo sapiens) (UniProt Q14680); details: at 1 µM
# [2] = biological target: Maternal embryonic leucine zipper kinase (Homo sapiens) (UniProt Q14680); details: at 10 µM
# [3] = biological target: Misshapen-like kinase 1 (Homo sapiens) (UniProt Q8N4C8); details: at 1 µM
# [4] = biological target: Misshapen-like kinase 1 (Homo sapiens) (UniProt Q8N4C8); details: at 10 µM
# [5] = biological target: T1, Dual specificity mitogen-activated protein kinase kinase 7 (Homo sapiens) (UniProt O14733); details: at 1 µM
# T1 sequence (whole entry): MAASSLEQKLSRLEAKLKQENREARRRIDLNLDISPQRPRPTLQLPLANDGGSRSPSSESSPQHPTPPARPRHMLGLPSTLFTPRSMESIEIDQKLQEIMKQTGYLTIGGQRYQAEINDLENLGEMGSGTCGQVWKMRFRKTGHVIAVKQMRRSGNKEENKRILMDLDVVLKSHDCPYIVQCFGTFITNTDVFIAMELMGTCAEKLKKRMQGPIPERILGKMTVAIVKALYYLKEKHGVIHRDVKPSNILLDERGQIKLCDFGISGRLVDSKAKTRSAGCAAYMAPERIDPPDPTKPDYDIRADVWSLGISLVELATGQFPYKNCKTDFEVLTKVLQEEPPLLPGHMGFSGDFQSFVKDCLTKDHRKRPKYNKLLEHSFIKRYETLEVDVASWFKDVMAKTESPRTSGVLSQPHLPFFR
# [6] = biological target: T1, Dual specificity mitogen-activated protein kinase kinase 7 (Homo sapiens); details: at 10 µM
# [7] = biological target: Myosin light chain kinase, smooth muscle (Homo sapiens) (UniProt Q15746); details: at 1 µM
# Sequence of Myosin light chain kinase, smooth muscle (Homo sapiens) (Q15746 whole entry): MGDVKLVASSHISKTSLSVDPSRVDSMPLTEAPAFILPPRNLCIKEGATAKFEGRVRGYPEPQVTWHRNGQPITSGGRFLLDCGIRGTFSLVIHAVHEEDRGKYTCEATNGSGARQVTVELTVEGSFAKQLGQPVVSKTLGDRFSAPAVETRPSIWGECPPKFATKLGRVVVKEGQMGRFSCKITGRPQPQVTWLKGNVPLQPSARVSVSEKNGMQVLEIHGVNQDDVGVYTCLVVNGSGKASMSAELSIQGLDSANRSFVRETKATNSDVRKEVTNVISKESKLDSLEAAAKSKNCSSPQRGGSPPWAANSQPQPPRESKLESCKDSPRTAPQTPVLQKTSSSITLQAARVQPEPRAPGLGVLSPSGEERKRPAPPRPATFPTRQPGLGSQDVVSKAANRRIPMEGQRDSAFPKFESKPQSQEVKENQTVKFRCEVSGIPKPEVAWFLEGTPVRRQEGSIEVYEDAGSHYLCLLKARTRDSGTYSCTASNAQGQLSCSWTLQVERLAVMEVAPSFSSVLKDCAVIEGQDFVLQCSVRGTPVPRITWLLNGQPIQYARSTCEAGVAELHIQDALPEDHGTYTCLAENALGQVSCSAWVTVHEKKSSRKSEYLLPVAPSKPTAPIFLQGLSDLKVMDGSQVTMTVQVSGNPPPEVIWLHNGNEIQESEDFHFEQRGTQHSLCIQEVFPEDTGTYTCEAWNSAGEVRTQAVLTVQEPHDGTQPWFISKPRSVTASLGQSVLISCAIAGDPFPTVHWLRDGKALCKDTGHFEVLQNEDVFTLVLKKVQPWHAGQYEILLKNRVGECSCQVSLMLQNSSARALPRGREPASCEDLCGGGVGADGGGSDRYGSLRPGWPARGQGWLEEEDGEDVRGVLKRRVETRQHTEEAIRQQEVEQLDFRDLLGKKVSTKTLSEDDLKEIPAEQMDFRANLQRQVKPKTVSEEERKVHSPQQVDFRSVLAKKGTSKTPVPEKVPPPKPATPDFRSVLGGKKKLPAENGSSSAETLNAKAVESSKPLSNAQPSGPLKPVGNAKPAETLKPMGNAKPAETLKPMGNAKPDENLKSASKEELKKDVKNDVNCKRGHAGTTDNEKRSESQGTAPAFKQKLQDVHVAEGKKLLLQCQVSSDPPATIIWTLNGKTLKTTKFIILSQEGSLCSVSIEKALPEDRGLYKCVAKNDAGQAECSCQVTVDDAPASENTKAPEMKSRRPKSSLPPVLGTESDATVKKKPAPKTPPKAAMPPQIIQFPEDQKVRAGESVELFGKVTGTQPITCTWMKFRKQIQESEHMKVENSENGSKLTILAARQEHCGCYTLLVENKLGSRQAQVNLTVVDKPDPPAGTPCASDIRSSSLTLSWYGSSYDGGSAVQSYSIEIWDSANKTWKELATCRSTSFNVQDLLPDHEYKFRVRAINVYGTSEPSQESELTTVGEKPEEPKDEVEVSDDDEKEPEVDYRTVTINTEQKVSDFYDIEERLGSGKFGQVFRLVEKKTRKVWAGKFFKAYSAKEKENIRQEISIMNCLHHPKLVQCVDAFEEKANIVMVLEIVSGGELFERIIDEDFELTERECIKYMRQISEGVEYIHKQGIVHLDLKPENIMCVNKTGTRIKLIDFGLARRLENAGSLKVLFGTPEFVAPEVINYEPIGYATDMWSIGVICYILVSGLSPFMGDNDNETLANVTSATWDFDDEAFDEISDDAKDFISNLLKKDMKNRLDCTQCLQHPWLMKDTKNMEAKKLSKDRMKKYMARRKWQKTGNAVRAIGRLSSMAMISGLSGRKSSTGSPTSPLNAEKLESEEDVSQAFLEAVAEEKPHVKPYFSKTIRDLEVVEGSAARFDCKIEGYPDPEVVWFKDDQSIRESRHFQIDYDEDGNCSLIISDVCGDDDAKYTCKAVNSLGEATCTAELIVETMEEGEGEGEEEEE
# [8] = biological target: Myosin light chain kinase, smooth muscle (Homo sapiens) (UniProt Q15746); details: at 10 µM
# [9] = biological target: Mitogen-activated protein kinase kinase kinase 9 (Homo sapiens) (UniProt P80192); details: at 1 µM
# [10] = biological target: Mitogen-activated protein kinase kinase kinase 9 (Homo sapiens) (UniProt P80192); details: at 10 µM
# [11] = biological target: Serine/threonine-protein kinase MRCK alpha (Homo sapiens) (UniProt Q5VT25); details: at 1 µM
# [12] = biological target: Serine/threonine-protein kinase MRCK alpha (Homo sapiens) (UniProt Q5VT25); details: at 10 µM
# [13] = biological target: Serine/threonine-protein kinase MRCK beta (Homo sapiens) (UniProt Q9Y5S2); details: at 1 µM
# [14] = biological target: Serine/threonine-protein kinase MRCK beta (Homo sapiens) (UniProt Q9Y5S2); details: at 10 µM
# [15] = biological target: Ribosomal protein S6 kinase alpha-5 (Homo sapiens) (UniProt O75582); details: at 1 µM
# Sequence of Ribosomal protein S6 kinase alpha-5 (Homo sapiens) (O75582 whole entry, looked up): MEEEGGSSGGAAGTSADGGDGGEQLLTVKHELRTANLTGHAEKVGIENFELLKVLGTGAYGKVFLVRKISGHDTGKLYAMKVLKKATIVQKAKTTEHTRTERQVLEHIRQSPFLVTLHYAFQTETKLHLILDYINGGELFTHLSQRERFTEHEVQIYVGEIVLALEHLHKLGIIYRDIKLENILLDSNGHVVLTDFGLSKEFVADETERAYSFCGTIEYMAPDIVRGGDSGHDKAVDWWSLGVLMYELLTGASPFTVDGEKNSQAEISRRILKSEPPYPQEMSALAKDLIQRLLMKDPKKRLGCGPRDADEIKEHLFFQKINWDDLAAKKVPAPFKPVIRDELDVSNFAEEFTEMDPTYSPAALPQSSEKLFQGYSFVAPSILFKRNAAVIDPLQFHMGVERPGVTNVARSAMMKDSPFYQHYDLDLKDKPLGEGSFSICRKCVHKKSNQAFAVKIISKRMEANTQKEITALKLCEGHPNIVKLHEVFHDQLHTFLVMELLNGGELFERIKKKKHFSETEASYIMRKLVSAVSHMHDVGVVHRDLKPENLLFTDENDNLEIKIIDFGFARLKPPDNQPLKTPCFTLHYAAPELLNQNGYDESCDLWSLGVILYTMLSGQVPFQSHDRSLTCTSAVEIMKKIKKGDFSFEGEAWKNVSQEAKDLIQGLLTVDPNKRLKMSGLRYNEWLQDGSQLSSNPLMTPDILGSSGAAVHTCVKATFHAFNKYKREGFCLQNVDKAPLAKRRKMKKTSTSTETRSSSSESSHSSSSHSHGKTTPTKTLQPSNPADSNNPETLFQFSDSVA
# [16] = biological target: Ribosomal protein S6 kinase alpha-5 (Homo sapiens) (UniProt O75582); details: at 10 µM
# [17] = biological target: Dual specificity mitogen-activated protein kinase kinase 1 (Homo sapiens) (UniProt Q02750); details: at 1 µM
# Sequence of Dual specificity mitogen-activated protein kinase kinase 1 (Homo sapiens) (Q02750 whole entry): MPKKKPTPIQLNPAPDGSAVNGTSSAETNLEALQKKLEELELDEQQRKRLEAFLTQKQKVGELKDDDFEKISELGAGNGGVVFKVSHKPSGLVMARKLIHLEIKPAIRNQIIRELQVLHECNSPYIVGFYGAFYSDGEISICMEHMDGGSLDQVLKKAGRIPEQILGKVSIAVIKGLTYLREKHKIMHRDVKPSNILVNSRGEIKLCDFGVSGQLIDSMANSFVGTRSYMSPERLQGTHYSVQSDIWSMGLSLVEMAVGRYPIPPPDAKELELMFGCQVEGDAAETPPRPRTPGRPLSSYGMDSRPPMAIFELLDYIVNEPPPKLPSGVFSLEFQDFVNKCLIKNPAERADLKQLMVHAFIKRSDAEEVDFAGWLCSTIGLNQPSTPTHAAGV
# [18] = biological target: Dual specificity mitogen-activated protein kinase kinase 1 (Homo sapiens) (UniProt Q02750); details: at 10 µM
# [19] = biological target: T2, Dual specificity mitogen-activated protein kinase kinase 6 (Homo sapiens) (UniProt P52564); details: at 1 µM
# T2 sequence (whole entry): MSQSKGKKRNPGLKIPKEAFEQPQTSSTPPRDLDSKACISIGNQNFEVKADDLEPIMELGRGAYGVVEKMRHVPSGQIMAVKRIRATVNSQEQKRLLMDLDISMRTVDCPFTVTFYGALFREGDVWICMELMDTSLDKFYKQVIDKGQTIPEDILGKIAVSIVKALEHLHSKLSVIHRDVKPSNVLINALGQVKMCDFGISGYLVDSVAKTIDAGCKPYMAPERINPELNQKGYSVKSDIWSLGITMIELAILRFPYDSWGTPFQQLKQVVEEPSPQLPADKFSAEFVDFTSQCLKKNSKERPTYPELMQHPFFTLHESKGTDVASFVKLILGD
# [20] = biological target: T2, Dual specificity mitogen-activated protein kinase kinase 6 (Homo sapiens); details: at 10 µM
# Sequence of Maternal embryonic leucine zipper kinase (Homo sapiens) (Q14680 whole entry, looked up): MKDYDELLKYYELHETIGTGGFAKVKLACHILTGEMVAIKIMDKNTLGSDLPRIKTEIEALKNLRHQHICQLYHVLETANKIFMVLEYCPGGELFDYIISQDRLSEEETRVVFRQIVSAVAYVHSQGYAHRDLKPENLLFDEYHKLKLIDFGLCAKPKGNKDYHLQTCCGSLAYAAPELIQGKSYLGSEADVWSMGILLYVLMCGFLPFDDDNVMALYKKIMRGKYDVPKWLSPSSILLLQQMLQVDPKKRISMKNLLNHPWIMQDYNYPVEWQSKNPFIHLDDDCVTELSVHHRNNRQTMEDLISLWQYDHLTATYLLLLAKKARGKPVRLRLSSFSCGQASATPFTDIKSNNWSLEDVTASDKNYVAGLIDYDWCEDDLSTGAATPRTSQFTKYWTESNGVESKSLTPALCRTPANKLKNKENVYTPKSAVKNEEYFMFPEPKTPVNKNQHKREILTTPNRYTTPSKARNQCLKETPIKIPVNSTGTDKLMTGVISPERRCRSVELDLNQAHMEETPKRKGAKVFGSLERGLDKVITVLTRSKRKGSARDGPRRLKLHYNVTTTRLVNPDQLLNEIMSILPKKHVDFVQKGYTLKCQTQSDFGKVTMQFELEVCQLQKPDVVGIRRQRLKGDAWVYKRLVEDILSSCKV
# Sequence of Misshapen-like kinase 1 (Homo sapiens) (Q8N4C8 whole entry, looked up): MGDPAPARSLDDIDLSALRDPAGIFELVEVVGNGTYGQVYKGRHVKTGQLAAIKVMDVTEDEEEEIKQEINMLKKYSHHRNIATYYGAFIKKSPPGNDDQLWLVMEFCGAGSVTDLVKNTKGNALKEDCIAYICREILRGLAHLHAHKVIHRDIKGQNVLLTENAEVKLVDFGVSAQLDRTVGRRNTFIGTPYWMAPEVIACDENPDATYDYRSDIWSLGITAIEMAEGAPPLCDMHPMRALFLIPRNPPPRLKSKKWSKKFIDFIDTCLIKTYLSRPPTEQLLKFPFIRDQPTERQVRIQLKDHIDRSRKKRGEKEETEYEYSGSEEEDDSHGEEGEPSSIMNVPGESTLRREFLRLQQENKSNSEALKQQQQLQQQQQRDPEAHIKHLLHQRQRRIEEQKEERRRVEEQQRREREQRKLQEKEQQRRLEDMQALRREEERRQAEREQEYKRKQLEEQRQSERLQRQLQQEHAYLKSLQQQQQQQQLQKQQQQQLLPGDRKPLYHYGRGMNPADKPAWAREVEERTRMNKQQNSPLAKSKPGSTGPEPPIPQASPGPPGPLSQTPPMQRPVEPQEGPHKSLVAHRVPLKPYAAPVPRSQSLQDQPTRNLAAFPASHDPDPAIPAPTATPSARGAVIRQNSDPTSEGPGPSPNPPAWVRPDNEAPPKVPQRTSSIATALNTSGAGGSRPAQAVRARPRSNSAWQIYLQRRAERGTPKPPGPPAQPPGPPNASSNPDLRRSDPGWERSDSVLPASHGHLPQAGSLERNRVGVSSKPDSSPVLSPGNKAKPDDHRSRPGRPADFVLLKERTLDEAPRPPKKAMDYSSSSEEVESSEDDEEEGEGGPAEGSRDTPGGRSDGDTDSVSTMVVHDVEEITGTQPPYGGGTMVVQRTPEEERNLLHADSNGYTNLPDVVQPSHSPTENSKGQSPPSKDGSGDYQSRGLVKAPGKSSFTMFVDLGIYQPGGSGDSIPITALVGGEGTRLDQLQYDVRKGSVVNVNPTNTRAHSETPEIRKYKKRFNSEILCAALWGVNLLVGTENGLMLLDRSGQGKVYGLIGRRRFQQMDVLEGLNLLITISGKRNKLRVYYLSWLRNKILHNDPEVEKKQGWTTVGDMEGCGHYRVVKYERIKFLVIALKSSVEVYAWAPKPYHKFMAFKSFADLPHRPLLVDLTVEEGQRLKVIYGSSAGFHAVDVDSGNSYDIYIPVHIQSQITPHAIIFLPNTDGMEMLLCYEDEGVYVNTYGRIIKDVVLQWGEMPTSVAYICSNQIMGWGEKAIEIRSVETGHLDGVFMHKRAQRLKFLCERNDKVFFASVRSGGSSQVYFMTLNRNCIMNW
SMILES,residual activity [1],residual activity [2],residual activity [3],residual activity [4],residual activity [5],residual activity [6],residual activity [7],residual activity [8],residual activity [9],residual activity [10],residual activity [11],residual activity [12],residual activity [13],residual activity [14],residual activity [15],residual activity [16],residual activity [17],residual activity [18],residual activity [19],residual activity [20]
COC(=O)[C@@]1(O)C[C@H]2O[C@]1(C)n1c3ccccc3c3c4c(c5c6ccccc6n2c5c31)C(=O)NC4,1%,-1%,0%,1%,7%,0%,1%,2%,1%,0%,71%,23%,33%,5%,5%,0%,–,–,–,–
O=c1[nH]c2ccccc2n1C1CCN(Cc2ccc(-c3nc4cc5[nH]cnc5cc4nc3-c3ccccc3)cc2)CC1,94%,65%,97%,80%,112%,112%,76%,4%,98%,100%,122%,128%,96%,82%,132%,106%,127%,62%,80%,90%
C[S+]([O-])c1ccc(-c2nc(-c3ccc(F)cc3)c(-c3ccncc3)[nH]2)cc1 (stereo unspecified),107%,84%,112%,63%,86%,68%,118%,89%,101%,–,106%,119%,113%,110%,97%,98%,113%,110%,43%,3%
O=C1NC(=O)c2c1c1c3ccccc3n3c1c1c2c2ccccc2n1C1CCC3O1,55%,72%,86%,71%,100%,98%,90%,65%,1%,2%,–,–,–,–,41%,33%,40%,51%,27%,10%
CC(C)[C@H](CO)Nc1nc(Nc2cccc(Cl)c2)c2ncn(C(C)C)c2n1,66%,18%,–,–,75%,–,–,46%,10%,1%,–,–,98%,88%,–,–,–,–,97%,64%
O=C1c2ccccc2-c2nc3nnnn3nc21,67%,33%,105%,107%,66%,39%,79%,104%,103%,102%,107%,100%,116%,–,145%,–,–,–,–,116%
COc1cc(OC)c(/C=C2\C(=O)Nc3ccccc32)c(OC)c1,104%,77%,105%,50%,98%,96%,88%,77%,92%,65%,–,–,83%,84%,–,–,–,–,105%,87%
COc1ccc2c(c[n+](C)c3c4cc5c(cc4ccc23)OCO5)c1OC,84%,31%,97%,75%,110%,71%,78%,–,–,81%,85%,84%,90%,81%,–,–,125%,119%,–,130%
c1cc(-c2cnn3cc(-c4ccc(OCCN5CCCCC5)cc4)cnc23)ccn1,5%,-1%,59%,13%,–,–,–,71%,78%,17%,121%,118%,106%,–,121%,60%,123%,117%,–,–
CCc1nc(-c2ccc(OC)cc2)[nH]c1-c1ccncc1,–,65%,–,–,–,–,–,–,–,–,115%,114%,–,–,108%,112%,–,–,–,–
O=[N+]([O-])/C=C/c1ccc2c(c1)OCO2,78%,84%,97%,82%,112%,84%,89%,82%,100%,111%,106%,100%,83%,89%,125%,110%,127%,120%,85%,103%
CC(C)(C)c1cc(C=C(C#N)C#N)cc(Br)c1O,–,–,122%,113%,–,102%,–,–,104%,97%,108%,–,115%,–,122%,97%,113%,96%,–,115%
CN[C@@H]1C[C@H]2O[C@@](C)([C@@H]1OC)n1c3ccccc3c3c4c(c5c6ccccc6n2c5c31)C(=O)NC4,–,–,–,–,–,–,0%,1%,0%,1%,–,–,–,–,–,–,–,–,–,–
CCn1cnc2c(Nc3cccc(Cl)c3)nc(N[C@@H]3CCCC[C@@H]3N)nc21,59%,18%,–,80%,86%,91%,94%,46%,16%,2%,–,–,94%,78%,–,–,87%,25%,99%,78%
COc1cc2ncnc(Nc3ccc(OCc4ccccc4)cc3)c2cc1OC,79%,77%,87%,71%,102%,85%,84%,90%,81%,56%,121%,117%,95%,95%,–,–,115%,84%,90%,87%
N/C(=N\[N+](=O)[O-])N/N=C\c1ccc(-c2cccc([N+](=O)[O-])c2)o1,92%,85%,99%,78%,–,–,–,–,–,–,–,–,–,–,–,–,–,–,88%,83%
COc1ccc2c(c1)/C(=C/c1cnc[nH]1)C(=O)N2,24%,3%,68%,14%,71%,16%,–,–,25%,4%,129%,100%,–,–,–,–,62%,11%,–,–
O=C1Nc2ccc3ncsc3c2/C1=C/c1c[nH]cn1,6%,1%,27%,6%,43%,12%,25%,11%,9%,2%,104%,90%,75%,49%,43%,7%,15%,1%,-1%,1%
